Test systems include RPMI-8226 leukemia; OVCAR-8 ovarian; OVCAR-5 ovarian; OVCAR-4 ovarian; SK-OV-3 ovarian; IGROV1 ovarian; OVCAR-3 ovarian; HS 578T breast; T-47D breast; BT-549 breast; MDA-MB-435 melanoma; SW-620 colon; MCF7 breast; HCT-116 colon; HCC-2998 colon; KM12 colon; NCI/ADR-RES ovarian.
What all share (assay): NCI-60 one-dose screen, 48 h (100 = growth as untreated, 0 = no growth, -100 = all killed)
Holding throughout (settings): 10 µM unless noted

About 83,000 compounds went through this panel and 20% of them were active in at least one assay; those are over-represented in the sample as a whole.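 48-hour exposure, single concentration, 96-well plates; percent growth endpoint where 0 means no net growth. Active: below 10.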 A number with no mark means an inactive call. Calls of active or inactive are those of the source.

Turning to `c1ccc(-c2nc3nonc3nc2-c2ccccc2)cc1`, the growth in the experiment with RPMI-8226 leukemia is 71.9%; in the experiment on OVCAR-8 ovarian it was 72.8%; in the experiment with OVCAR-5 ovarian, 82.3%; in the experiment on OVCAR-4 ovarian it was 22.7%; in the experiment with SK-OV-3 ovarian, 74%; in the experiment on IGROV1 ovarian, 60.8%. For the same compound, the growth in the experiment with OVCAR-3 ovarian is 12.8%; in the experiment on HS 578T breast it was 64.3%; with T-47D breast, 61.6%; with BT-549 breast, 56.2%; in the experiment on MDA-MB-435 melanoma, 43.1%; with SW-620 colon it was 82.3%. In addition, the growth with MCF7 breast is 60.9%; in the experiment on HCT-116 colon it was 62.5%; in the experiment with HCC-2998 colon, 95.4%; with KM12 colon it was 74.4%.

With `C#Cc1cccc(NC(=O)c2ccc(NC(=O)C=C)cc2)c1`, the growth is 60.2% [8.25 µM] with RPMI-8226 leukemia; 75.9% [8.25 µM] in the experiment with OVCAR-8 ovarian; 86.7% [8.25 µM] with OVCAR-5 ovarian; 88.9% [8.25 µM] in the experiment on OVCAR-4 ovarian; 97% [8.25 µM] in the experiment on SK-OV-3 ovarian; 70.9% [8.25 µM] in the experiment on IGROV1 ovarian. Moreover, the growth is 70.5% [8.25 µM] with OVCAR-3 ovarian; 94.2% [8.25 µM] with HS 578T breast; 55.6% [8.25 µM] in the experiment with T-47D breast; 77% [8.25 µM] in the experiment with BT-549 breast; 65.5% [8.25 µM] in the experiment on MDA-MB-435 melanoma; 77.9% [8.25 µM] in the experiment on SW-620 colon. Besides, the growth is 59% [8.25 µM] in the experiment with MCF7 breast, 57.4% [8.25 µM] with HCT-116 colon, 101% [8.25 µM] in the experiment on HCC-2998 colon and 96.7% [8.25 µM] in the experiment with KM12 colon.

With `CC([C@H]1CCC2C3CCC4C[C@@H](NC=O)CC[C@]4(C)C3CC[C@@]21C)N(C)C` (stereo partly drawn), the growth was 41.1% with OVCAR-8 ovarian; 67.8% in the experiment with OVCAR-5 ovarian; -18.6% (active) with OVCAR-4 ovarian; 42.5% in the experiment on SK-OV-3 ovarian; 25.6% in the experiment on IGROV1 ovarian; -34.3% (active) in the experiment with OVCAR-3 ovarian. Also, the growth is -2.92% (active) with HS 578T breast; 27.1% in the experiment with NCI/ADR-RES ovarian; -40.6% (active) in the experiment with T-47D breast; 30.7% in the experiment with BT-549 breast; -46.1% (active) in the experiment with MDA-MB-435 melanoma; -71.5% (active) in the experiment with SW-620 colon. Besides, the growth was -23.1% (active) in the experiment with MCF7 breast, -66.2% (active) in the experiment with HCT-116 colon, -67.2% (active) in the experiment on HCC-2998 colon and -21.1% (active) with KM12 colon.

Take `COc1ccc(-c2nc(NCCO)[nH]c(=O)c2C#N)cc1`: the growth is 107% in the experiment with OVCAR-8 ovarian; 92.8% in the experiment with OVCAR-5 ovarian; 107% in the experiment on OVCAR-4 ovarian; 97.7% in the experiment with SK-OV-3 ovarian; 111% in the experiment on OVCAR-3 ovarian; 106% with HS 578T breast. Moreover, the growth with NCI/ADR-RES ovarian is 98.1%; in the experiment with T-47D breast, 82.8%; in the experiment with BT-549 breast it was 103%; in the experiment with MDA-MB-435 melanoma, 103%; with SW-620 colon it was 106%; with MCF7 breast it was 91.9%. The values for the growth in the experiment with HCT-116 colon, with HCC-2998 colon and in the experiment with KM12 colon were 102%, 103% and 95.8%, respectively.

Regarding `CCC(C)(c1cc(C(C)(C)C)c(O)c(C(C)(C)C)c1)c1cc(C(C)(C)C)c(O)c(C(C)(C)C)c1`, the growth in the experiment with OVCAR-8 ovarian was 102%; with OVCAR-5 ovarian it was 94.5%; with OVCAR-4 ovarian, 103%; in the experiment on SK-OV-3 ovarian it was 100%; in the experiment with OVCAR-3 ovarian it was 109%; in the experiment with HS 578T breast it was 97%. Further, the growth with NCI/ADR-RES ovarian is 102%; in the experiment on T-47D breast it was 84.2%; with BT-549 breast, 104%; in the experiment on MDA-MB-435 melanoma, 105%; with SW-620 colon, 102%; with MCF7 breast, 92.5%. In addition, the results for the growth in the experiment with HCT-116 colon, with HCC-2998 colon and in the experiment on KM12 colon were 99.2%, 110% and 100%, respectively.

`COc1ccc(C(Cc2ccccc2)NCCN2CCOCC2)cc1` (stereo not drawn): the growth in the experiment with RPMI-8226 leukemia was 109%; in the experiment with OVCAR-5 ovarian, 94.7%; in the experiment on OVCAR-4 ovarian, 98.7%; in the experiment with SK-OV-3 ovarian it was 102%; in the experiment on IGROV1 ovarian it was 91.8%; with OVCAR-3 ovarian, 100%. Further, the growth is 107% in the experiment with HS 578T breast; 98.7% in the experiment with NCI/ADR-RES ovarian; 85.4% in the experiment on T-47D breast; 82.1% in the experiment with BT-549 breast; 105% in the experiment with MDA-MB-435 melanoma; 107% in the experiment on SW-620 colon. Besides, the growth in the experiment with MCF7 breast was 89.2%; in the experiment with HCT-116 colon, 95.9%; in the experiment with HCC-2998 colon, 86.6%; with KM12 colon it was 104%.

In the case of `Cc1ccc2c(n1)C(=O)C(Cl)=C(Nc1ccccc1C(C)C)C2=O`, the growth in the experiment on OVCAR-8 ovarian is 67.5%; in the experiment with OVCAR-5 ovarian, 85.9%; in the experiment with OVCAR-4 ovarian it was 28.4%; in the experiment on SK-OV-3 ovarian, 79.7%; with IGROV1 ovarian, 63.9%; in the experiment on OVCAR-3 ovarian it was -3.79% (active). Besides, the growth is 100% in the experiment on HS 578T breast; 52.7% in the experiment on T-47D breast; 74.9% in the experiment with BT-549 breast; 48.2% in the experiment with SW-620 colon; 21.1% in the experiment on MCF7 breast; 25.1% in the experiment with HCT-116 colon. The growth with HCC-2998 colon is 113%; with KM12 colon it was 88%.

Turning to `O=C1/C(=C/c2ccc(F)cc2)Sc2c(Br)cccc21`, the growth in the experiment with OVCAR-8 ovarian is 64.9%; in the experiment on OVCAR-5 ovarian, 101%; in the experiment with OVCAR-4 ovarian, 82.3%; in the experiment on SK-OV-3 ovarian, 84.1%; with OVCAR-3 ovarian, 86.3%; in the experiment with HS 578T breast, 80.3%. In addition, the growth with T-47D breast is 43.4%; in the experiment with BT-549 breast, 87%; with MDA-MB-435 melanoma, 102%; in the experiment on SW-620 colon it was 89.4%; with MCF7 breast, 20.1%; in the experiment with HCT-116 colon, 85.8%. Further, the growth with HCC-2998 colon is 99.3%; with KM12 colon it was 86%.

Take `C=C(C)C1CCC2(C)OC2C1` (stereo not drawn): the growth in the experiment with OVCAR-8 ovarian is 113%; in the experiment on OVCAR-5 ovarian it was 102%; in the experiment on OVCAR-4 ovarian, 94.6%; in the experiment on SK-OV-3 ovarian it was 116%; in the experiment on IGROV1 ovarian, 89.5%; in the experiment on OVCAR-3 ovarian, 123%. Besides, the growth was 106% in the experiment with HS 578T breast; 99.6% in the experiment on NCI/ADR-RES ovarian; 117% in the experiment with T-47D breast; 99.3% with BT-549 breast; 98.2% in the experiment with MDA-MB-435 melanoma; 110% in the experiment on SW-620 colon. Also, the growth with MCF7 breast is 105%; in the experiment with HCT-116 colon, 109%; in the experiment with HCC-2998 colon, 114%; in the experiment with KM12 colon, 115%.

Source of the values: PubChem BioAssay (NCI).
